# Data taken from PubChem BioAssay AID588342 (National Center for Advancing Translational Sciences (NCATS), 2011).
# Hit rate of the full screen: of about 360,000 compounds, about 25,000 (6.9%) were called active. Inconclusive results (about 9%) are left out. The call rests on the fitted dose curve; in most records, active means well fitted inhibition curve with a large enough effect; inconclusive means small, poorly fitted or top-dose-only effect; inactive means flat fitted curve, though single readings scatter. Shown is part of a subset that was picked to be rich in actives.
# Target: Luciferin 4-monooxygenase (Photinus pyralis) (UniProt P08659)
# Sequence (P08659 whole entry, looked up): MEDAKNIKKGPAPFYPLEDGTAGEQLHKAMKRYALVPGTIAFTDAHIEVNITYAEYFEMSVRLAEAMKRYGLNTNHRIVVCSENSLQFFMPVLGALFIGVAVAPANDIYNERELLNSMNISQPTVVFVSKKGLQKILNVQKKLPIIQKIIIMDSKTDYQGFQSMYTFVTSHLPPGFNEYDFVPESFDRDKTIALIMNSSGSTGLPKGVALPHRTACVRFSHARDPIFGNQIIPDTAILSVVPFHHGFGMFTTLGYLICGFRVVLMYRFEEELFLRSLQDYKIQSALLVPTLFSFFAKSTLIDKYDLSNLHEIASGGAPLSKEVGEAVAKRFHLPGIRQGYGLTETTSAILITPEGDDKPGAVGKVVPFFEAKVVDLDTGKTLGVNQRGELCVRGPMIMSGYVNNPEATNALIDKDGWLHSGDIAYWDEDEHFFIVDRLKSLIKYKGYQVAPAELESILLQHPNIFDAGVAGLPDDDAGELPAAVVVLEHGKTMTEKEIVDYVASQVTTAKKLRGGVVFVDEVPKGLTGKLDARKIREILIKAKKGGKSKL
# Experiment: qHTS profiling assay for firefly luciferase inhibitor/activator using purifed enzyme and Km concentrations of substrates (counterscreen for miR-21 project); further: nearly all actives have a fitted effect of over 55% in size;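 on activity change, negative = inhibition: plate controls were vehicle for no effect and reference inhibitor for full effect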
# Details: purified FLuc, luminescence inhibition; series mostly up to 57.5 µM; activity change, negative = inhibition: at the top concentration
# Text: MLPCN Grant: 1 R21 NS059478-01 (miR-21 grant) Assay Provider: NCGC NCGC Assay Overview: Firefly (Photinus pyralis) luciferase is one of the most commonly used transcriptional reporters for a number of reasons. It is considered one of the more dynamically responsive reporters -that is, responsive to changes in reporter transcription - as it requires no post-translational modifications and is enzymatically active directly after protein synthesis (Wood, 1998). Additionally, the half-life of the luciferase protein is short relative to other reporter-gene products (Wood, 1995). Whereas reporters with long half-lives potentially allow for increased signal due to accumulation of reporter-gene product, once accumulated in the cell, dynamic changes in reporter-gene expression may be difficult to detect(Fan and Wood, 2007; Almond et al., 2004). It has been shown that wild-type P. pyralis luciferase has a half-life of approximately […] hours in mammalian cells (Thompson et al., 1991). Firefly luciferase reporter-gene assays are also generally considered one of the most sensitive assay types (Wood, 1995; Wood, 1998). Although light produced in a bioluminescence reaction is of lower intensity than that produced during fluorescence emission, this is offset by little to no background light inherent to luminescent assays. Thus the luciferase reporter can be expressed at much lower levels than fluorescent proteins while still providing robust signal. # However, it was initially observed, in 1991, by Thompson et al., that compounds that resemble the substrates of firefly luciferase (FLuc) can act as competitive inhibitors of the enzyme, and that these compounds, upon interaction with luciferase in the cell, can actually stabilize the protein and increase its half-life. Accumulated intracellular FLuc protein can be measured as an increase in luminescence signal, upon addition of detection reagents (which contain high concentrations of FLuc substrates) commonly used in high-throughput screening. In cell-based reporter gene assays that use FLuc as the reporter gene to quantitate the potential influence of a given compound against the target biology, this apparent increase in luminescence can mistakenly be interpreted as identification of a compound that is active against the target of interest. This is the case for the miR-21 FLuc reporter gene assay used to identify inhibitors of the miR-21 pathway (PubChem AID 2289) - compounds of interest will inhibit miR-21 biogenesis/expression or activity, and are identified by causing an increase in luminescence, due to increased FLuc translation. However, FLuc inhibitory compounds that stabilize the FLuc protein will give an identical read-out, making it difficult to distinguish compounds that are active against the target from those active against FLuc. Previous profiling work to determine the prevalence of compounds that affect FLuc enzymatic activity (PubChem AID 411) identified that ~3% of the MLSMR library (then at ~72K) inhibited FLuc. […] Since the MLSMR had grown to ~350K compounds, and since it was expected that a significant percentage of compounds found active in the miR-21 FLuc assay would be FLuc inhibitors, the library was screened for activity against FLuc using a biochemical assay of purified FLuc and KM concentrations of FLuc substrates (D-luciferin and ATP).
# NCGC Assay Protocol Summary: Reagents: 50mM Tris acetate, pH 7.5; 10mM Mg acetate; 10uM D-luciferin (Sigma #L9504); 10uM ATP; 0.01% Tween-20; 0.05% BSA; 10nM P. pyralis luciferase (Sigma #L9506) Control compounds used were two known firefly luciferase inhibitors (compounds (2) and (5) in Auld et al., 2010), and DMSO. […]
SMILES,Potency,"activity change, negative = inhibition"
Cc1cccc(Cn2cccc(C(=O)Nc3ccc4c(c3)OCCO4)c2=O)c1,15.1 µM (active),
CCCCCn1c(=O)c(C(=O)NCc2ccccc2)c(O)c2ccccc21,,-0.847% (inactive)
COc1ccc(C(=O)CC2C(=O)N(C)C(=O)N(C)C2=O)cc1,,-1.78% (inactive)
CSC1=NP(=S)(SC)N(C)c2nc3n(c21)CCC3 (stereo not given),,2.17% (inactive)
COc1ccc(NC(=O)Nc2cccc3cccnc23)cc1,1.9 µM (active),
Cn1c(O)c(C=NCCCC(=O)O)c(=O)n(C)c1=O,,2.19% (inactive)
N#Cc1ccc(Cn2cc(C(=O)c3ccco3)c3ccccc32)cc1,19 µM (active),
CC(=O)Oc1ccccc1C(=O)Nc1ncc([N+](=O)[O-])s1,6.75 µM (active),
O=C(OCC(=O)c1cccs1)C1=COCCO1,23.9 µM (active),
Cn1cc(C(=O)OCC(=O)N2CCCC2)c2ccccc21,,-4.49% (inactive)
Cc1cc(C)cc(NC(=S)NC2CC3CCCC(C2)N3Cc2cccs2)c1 (stereo not given),,-1.54% (inactive)
CN(C)C(=O)Oc1ccc2c(c1)O/C(=C\c1ccccc1)C2=O,9.53 µM (active),
COC(=O)C1=C(c2ccc3ccccc3c2)C[C@@H]2CC[C@H]1N2C(=O)NCCO,,-1.46% (inactive)
CC(C)c1c(CN(C)C(C)Cc2ccccc2)n(C)n(-c2ccccc2)c1=O (stereo not given),,-1.08% (inactive)
O=C1NC(=O)C(C/C=C/c2ccccc2)C(=O)N1,,-2.71% (inactive)
CC/C(=N\NC(=O)c1ccccc1O)c1c(O)n(Cc2ccccc2)c(=O)[nH]c1=O,9.53 µM (active),
CCC(=NCc1ccco1)c1c(O)n(Cc2ccccc2)c(=O)[nH]c1=O,,9.59% (inactive)
Cc1ccnc(-n2c(C)cc(/C=C3\C(=O)NC(=S)N(C)C3=O)c2C)c1,7.57 µM (active),
Cc1ccc(NN=C2C(=O)OC(C)(C)OC2=O)c(C)c1,9.53 µM (active),
NC(=O)Cn1cc(C(=O)c2ccccc2F)c2ccccc21,,-2.49% (inactive)
COC(=O)C1=C(c2ccc(-c3ccccc3)c(F)c2)C[C@@H]2CC[C@H]1N2C(=O)NCc1ccc(F)cc1,,-0.451% (inactive)
O=C(CCC(=O)N1C[C@H]2C[C@@H](C1)c1cccc(=O)n1C2)NCc1ccccc1C(F)(F)F,,-1.48% (inactive)

SMILES,Potency,"activity change, negative = inhibition"
O=C(O)c1ccccc1NC(=O)C1C2CCC(O2)C1C(=O)O (stereo not given),,-1.49% (inactive)
CC(=O)Cc1ccc(OC(C)C)cc1,,4.48% (inactive)
CN1CCC(OC(=O)c2cccc(F)c2)CC1,,-2.03% (inactive)
Cc1ccccc1N1C(=O)NC(=O)/C(=C\c2cc(C)n(C)c2C)C1=O,,1.58% (inactive)
Cn1c(O)c(C=NCCN2CCNCC2)c(=O)n(C)c1=O,,5.53% (inactive)
COCCNC(=O)CN1C2CCC1CC(O)(c1cccnc1)C2 (stereo not given),,0.105% (inactive)
CC(=O)Nc1ccc(C(=O)C(Cc2ccccc2)N(C)C)cc1 (stereo not given),,0.596% (inactive)
Cc1ccc(C(C)C)c(OCC(=O)N2CCN(CC(=O)N3CCOCC3)CC2)c1,,-0.447% (inactive)
O=C(Nc1cccc(OC(=O)N2CCCCC2)c1)N1CCOCC1,,-6.21% (inactive)
COC(=O)C1=C(c2ccc(F)cc2OCc2ccccc2)C[C@@H]2CC[C@H]1N2C(=O)NCc1ccc(C(C)(C)C)cc1,,1.61% (inactive)
Cc1cccc(N2C(=O)NC(=O)/C(=C\c3cnn(-c4ccccc4)c3)C2=O)c1,15.1 µM (active),
Cc1ccccc1NC(=O)COC(=O)c1cc(C)n(C2CC2)c1C,,-2.71% (inactive)
Fc1ccc(C2N3CCCN23)cc1 (stereo not given),,-2.06% (inactive)
COC(=O)C1=C(c2cccc(OCc3ccccc3)c2)C[C@@H]2CC[C@H]1N2C(=O)NCc1ccc(Br)cc1,,-2.45% (inactive)
Cc1nc2ccccn2c1P(=S)(N1CCCCC1)N1CCCCC1,,6.82% (inactive)
Cc1ccc(-c2nc3ccccc3c(=O)n2-c2ccc(Br)cn2)cc1,,2.91% (inactive)
Cn1c(O)c(C=Nc2ccc3c(c2)CCC3)c(=O)n(C)c1=O,3.38 µM (active),
CCN1C(=O)C(=Cc2c(C)n(CC(=O)NCC3CCCO3)c3ccccc23)C(=O)N(CC)C1=S (stereo not given),,-22% (inactive)
Cc1nnc(NC(=O)c2cccn(Cc3cccc(F)c3)c2=O)s1,,2.28% (inactive)
CN1CCN(C(=O)COc2ccc(C(C)(C)C)cc2Br)CC1,,0.792% (inactive)
Cc1nc2ccc(N3CCN(C)CC3)cc2nc1C,19 µM (active),
CC1=C(C(=O)Nc2ccccc2)S(=O)(=O)CCO1,,2.71% (inactive)

SMILES,Potency,"activity change, negative = inhibition"
Cc1cc(C=C2C(=O)NC(=O)NC2=O)c(C)n1-c1ccncc1,,-19.9% (inactive)
C[C@]12CC[C@H](O)C[C@H]1CC[C@@H]1C2CC[C@]2(C)[C@@H](C3=CC(=O)OC3)[C@@H](O)C[C@]12O (stereo not given in full),,2.82% (inactive)
O=C1NC(=O)N(c2ccc(F)cc2)C(=O)/C1=C/c1ccc2c(c1)CCCN2Cc1ccccc1,,-11.8% (inactive)
COC(=O)C1=C(c2ccccc2OCc2ccccc2)C[C@@H]2CC[C@H]1N2C(=O)NCc1ccc(OC)cc1,,2.51% (inactive)
O=[N+]([O-])c1ccc(C2C3C(c4ccccc4)=NC4(CCCCC4)N32)cc1 (stereo not given),,7.73% (inactive)
CCC1(C)CC(CCNCc2ccc(N(C)C)cc2)(c2ccc(F)cc2)CCO1 (stereo not given),,-0.536% (inactive)
CCN(CC)C(=O)c1ccc(NC(=O)c2sccc2-c2ccccc2)cc1,,-3.15% (inactive)
CC(C)Oc1ccc(NC(=O)c2cc3ccccc3o2)cc1,1.51 µM (active),
O=C1NC(=O)N(c2ccccc2)C(=O)/C1=C/c1ccc([N+](=O)[O-])s1,26.9 µM (active),
CN(C)CC1CCCCC1=O (stereo not given),,3.35% (inactive)
CC(C)c1ccc(OCC(=O)N2CCCN(C)CC2)cc1,,-16.6% (inactive)
O=c1c2ccccc2nc(/C=C/c2ccco2)n1-c1ccccc1O,,-4.89% (inactive)
O=[N+]([O-])c1cnc2ccc3ccccc3c2c1,,-4.49% (inactive)
Cc1ccc(NC(=O)N(Cc2ccc3c(c2)OCO3)C2CCN(Cc3ccccc3)CC2)cc1F,,1.32% (inactive)
COC(=O)C1=C(c2c(C)noc2C)C[C@@H]2CC[C@H]1N2C(=O)NCc1ccc2c(c1)OCO2,,6.85% (inactive)
CCC(=NCCc1ccccc1)c1c(O)n(C2CCCCC2)c(=O)[nH]c1=O,,-0.859% (inactive)
CC1(C)Cc2c(C#N)c(N3CCNCC3)nc(-c3ccco3)c2CS1,,-1.07% (inactive)
C[C@@]1([C@@H](NP(=O)(c2ccccc2)c2ccccc2)c2ccccc2)C[C@H]1CCO,,-16.7% (inactive)
CC(C)CN1CCN(Cc2ccccc2C(F)(F)F)CC1CCO (stereo not given),,0.0821% (inactive)
COC(=O)C1=C(c2ccc(C(C)=O)cc2)C[C@@H]2CC[C@H]1N2C(=O)NCCNC(C)=O,,2.93% (inactive)
CCCCCn1c(=O)c(C(=O)NCc2ccccn2)c(O)c2ccccc21,,0.442% (inactive)
